Test results from ChEMBL document CHEMBL3988442, “University of Dundee, Small-Polar-MMV Screening Library” (2021).
Hit rate of the full screen: of about 48,000 compounds, about 13,000 (27%) showed an effect of 50% or more. Some of the results follow.

Each compound was assayed on Wolbachia pipientis (assay: Anti-Wolbachia Cell-Based Screen). Conditions: 5 µM.
Type: functional
Parameters: scale not given: in the data most compounds retested in dose-response had high values
For `O=C(c1cccc(F)c1)N1CCc2ncc(Cn3cccn3)n2CC1`, the “Percent Effect” value was 90.68%. For `COc1ccc(C(=O)NC2CC2)c(OC2CCN(CC3CC3)CC2)c1`, the “Percent Effect” value was 4.837%. `OC1CCN(Cc2c(-c3ccco3)[nH]c3ncccc23)CC1` was tested, and the “Percent Effect” value was 97.96%. In the case of `CC(C)c1noc(-c2ccc(NCc3noc(C(C)C)n3)nc2)n1`, the “Percent Effect” value is reported as -9.684%. With `CN(C)CC1COCCN1C(=O)c1ccccc1C(=O)c1ccccc1.O=CO` (centres undefined) the “Percent Effect” value was -10.61%. `O=C(CN1CCCC1c1nc(-c2ccccn2)no1)N1CCNCC1` (centres undefined) was tested, and the “Percent Effect” value was 2.337%. In the case of `O=C(Nc1ccc2ncccc2c1)C1CC(=O)N(Cc2ccccn2)C1` (centres undefined), the “Percent Effect” value is reported as -4.026%. In the case of `O=C(O)C1c2nc[nH]c2CCN1Cc1cc(-c2ccccc2)no1` (centres undefined), the “Percent Effect” value is reported as -8.907%. For `CC(=O)N(C)CC(=O)NC(CC(C)C)c1cccs1` (centres undefined), the “Percent Effect” value was 5.598%. For `Cc1ncc(S(C)(=O)=O)c(N2Cc3ccccc3C2)n1`, the “Percent Effect” value was 20.01%. With `COc1ccc(-c2cn[nH]c2)cc1CNC1CCCC1` the “Percent Effect” value was -15.21%. In the case of `NC(=O)CC1c2cccnc2C(=O)N1Cc1ccccc1` (centres undefined), the “Percent Effect” value is reported as 97.87%. In the case of `OC(CN1CCC(c2ccn[nH]2)CC1)c1ccccc1F` (centres undefined), the “Percent Effect” value is reported as 96.43%. For `Cc1ccc2cc(C(=O)NCCn3nc4ccccn4c3=O)[nH]c2c1`, the “Percent Effect” value was 12.5%. For `CCc1cccc2cc(CNCCCN3CCOCC3)c(=O)[nH]c12`, the “Percent Effect” value was 109.4%. With `CC(CC#N)N(C)Cc1ccc(F)cc1C#N` (centres undefined) the “Percent Effect” value was 3.658%. In the case of `CCN1CC2(CC1=O)CN(Cc1cccs1)CCN(C(=O)C(C)C)C2` (centres undefined), the “Percent Effect” value is reported as 9.795%. With `Cc1noc(C)c1CN(C)c1ncnc2onc(C)c12` the “Percent Effect” value was 10.95%. For `CCNC(=O)NC[C@@H]1C=C(C)[C@H](CC(=O)NCCN(C)C)C[C@H]1C(C)C`, the “Percent Effect” value was -8.573%. In the case of `COc1cccc(CNCC2CN(C)CCO2)c1` (centres undefined), the “Percent Effect” value is reported as 98.93%. In the case of `CCSCc1nc(O)c2nnn(C3CCN(Cc4ccco4)CC3)c2n1`, the “Percent Effect” value is reported as 93.96%. For `O=C(CCc1cn[nH]c1)N1C[C@@H](CN2CCOCC2)C[C@H](CO)C1`, the “Percent Effect” value was 10.13%. In the case of `CSc1ccc(C(=O)N2CC(=O)N(CC(C)(C)C)CC(O)C2)cc1` (centres undefined), the “Percent Effect” value is reported as 76.9%. With `Cc1cccc(NC(=O)CCNCc2c(C)nn(C)c2N(C)C)n1` the “Percent Effect” value was -6.985%. `COc1coc(CN2CCCC(CCc3c(F)cccc3F)C2)cc1=O` (centres undefined) was tested, and the “Percent Effect” value was 17.04%. With `CC(C)(C)CN[C@@H]1CO[C@H](CNC(=O)c2ccncc2)[C@H]1O` the “Percent Effect” value was -9.96%. In the case of `CCc1cnc(CN(C(C)=O)C2CCN(CCc3ccccc3)C2)o1` (centres undefined), the “Percent Effect” value is reported as 104.1%. With `O=C(CCc1nccs1)N1CCN(c2ccc(Cl)cn2)CC1` the “Percent Effect” value was 142.1%. `CN(C)c1cccc(C(=O)N2CCCC2c2ncc3c(n2)CCNC3)c1.Cl` (centres undefined) was tested, and the “Percent Effect” value was 118.3%. In the case of `COc1ccc(CCC2CCCCN2)cc1OC` (centres undefined), the “Percent Effect” value is reported as 89.4%. With `O=c1cc2c(nn1CN1CCN(c3ccccc3)CC1)CCC2` the “Percent Effect” value was 10.03%. `Cc1ccc(CNC2CCCc3c2cnn3Cc2ccccc2)s1.Cl` (centres undefined) was tested, and the “Percent Effect” value was 8.556%. `CC(C)Oc1ccc(CNC(=O)CC(F)(F)F)cc1F` was tested, and the “Percent Effect” value was 4.736%. `O=C(c1ccc[nH]1)N1CCOC2(COCCN(c3cncnc3)C2)C1` (centres undefined) was tested, and the “Percent Effect” value was -9.951%.
